Measurements: PubChem BioAssay (EPA / NIEHS)
Records with an inconclusive call do not appear. Calls of active or inactive are those of the source. Rule for the calls, unless noted: active = hit-call score of the fitted dose curve at least 0.9, where 1 is the maximum; inactive = score below 0.9.

How the values were obtained:
[1] = biological target: Paired box protein Pax-6 (Homo sapiens) (UniProt P26367); assay: ATG_Pax6_CIS: Attagene CIS-FACTORIAL HepG2 Assay for human Paired Box 6 (PAX6) (AID 2282956); details: HepG2 CIS-FACTORIAL PAX6 reporter transcription, RNA readout; actives raise or lower the signal
Sequence of Paired box protein Pax-6 (Homo sapiens) (P26367 whole entry, looked up): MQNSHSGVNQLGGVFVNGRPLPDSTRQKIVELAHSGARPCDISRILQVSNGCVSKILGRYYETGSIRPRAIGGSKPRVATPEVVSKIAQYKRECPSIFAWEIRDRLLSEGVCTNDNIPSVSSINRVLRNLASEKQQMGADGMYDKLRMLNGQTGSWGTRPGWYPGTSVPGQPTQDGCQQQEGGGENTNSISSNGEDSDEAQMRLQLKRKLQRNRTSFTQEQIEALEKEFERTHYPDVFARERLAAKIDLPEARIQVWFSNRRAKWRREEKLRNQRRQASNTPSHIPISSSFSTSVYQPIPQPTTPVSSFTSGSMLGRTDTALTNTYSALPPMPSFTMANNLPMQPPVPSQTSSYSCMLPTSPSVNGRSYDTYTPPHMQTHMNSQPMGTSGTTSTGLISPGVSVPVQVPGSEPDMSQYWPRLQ
Summary of the method: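 HepG2 cells transiently transfected with cis-promoter-driven multiplexed reporter units sensing endogenous transcription factor activity; 24 h chemical exposure. Reporter mRNA quantified by RT-PCR, 6-FAM labelling, HpaI digestion and capillary electrophoresis; bidirectional fit versus DMSO baseline.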

[2] = ATG_PXRE_CIS: Attagene CIS-FACTORIAL HepG2 Assay for human Pregnane X Receptor Element (PXRE) (AID 2282957); details: HepG2 Attagene CIS-FACTORIAL PXRE reporter, mRNA; actives raise or lower the signal
Summary of the method: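 Transfect HepG2 with MRTUs (cis promoter elements); dose chemical, incubate 24 h; isolate RNA, RT with oligo(dT), PCR, 6-FAM label, HpaI cut, CE. Gain/loss fit vs DMSO.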

[3] = ATG_PPRE_CIS: Attagene CIS-FACTORIAL HepG2 Assay for human Peroxisome Proliferator-activated Response Element (PPRE) (AID 2282958); details: HepG2 PPRE cis-element reporter, Attagene transcription factor profiling; actives raise or lower the signal
Summary of the method: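 Transcript-level reporter induction in transfected HepG2 cells after 24 h chemical exposure, quantified by fluorescence from RT-PCR products separated by capillary electrophoresis.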

[4] = ATG_RORE_CIS: Attagene CIS-FACTORIAL HepG2 Assay for human RAR-related Orphan Receptor Element (RORE) (AID 2282959); details: HepG2 Attagene cis-factorial RORE reporter, mRNA; actives raise or lower the signal
Summary of the method: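 Multiplexed reporter assay measuring mRNA induction from a cis promoter element in transiently transfected HepG2 cells after 24 h treatment. Detection via RT-PCR and capillary electrophoresis fluorescence; DMSO serves as baseline.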

[5] = ATG_Sox_CIS: Attagene CIS-FACTORIAL HepG2 Assay for human SRY-box transcription factor (SOX) (AID 2282960); details: HepG2 Attagene cis-factorial SOX reporter, mRNA; actives raise or lower the signal
Summary of the method: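 Cells were transfected with reporter constructs under cis-regulatory promoters, then exposed to chemicals for 24 h. Reporter transcripts were quantified by fluorescence after RT-PCR and capillary electrophoresis; activity was fitted in both directions against DMSO.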

[6] = biological target: Transcription factor Sp1 (Homo sapiens) (UniProt P08047); assay: ATG_Sp1_CIS: Attagene CIS-FACTORIAL HepG2 Assay for human Specificity Protein 1 (Sp1) (AID 2282961); details: HepG2 Sp1 cis-reporter transcription, actives raise or lower the signal
Sequence of Transcription factor Sp1 (Homo sapiens) (P08047 whole entry, looked up): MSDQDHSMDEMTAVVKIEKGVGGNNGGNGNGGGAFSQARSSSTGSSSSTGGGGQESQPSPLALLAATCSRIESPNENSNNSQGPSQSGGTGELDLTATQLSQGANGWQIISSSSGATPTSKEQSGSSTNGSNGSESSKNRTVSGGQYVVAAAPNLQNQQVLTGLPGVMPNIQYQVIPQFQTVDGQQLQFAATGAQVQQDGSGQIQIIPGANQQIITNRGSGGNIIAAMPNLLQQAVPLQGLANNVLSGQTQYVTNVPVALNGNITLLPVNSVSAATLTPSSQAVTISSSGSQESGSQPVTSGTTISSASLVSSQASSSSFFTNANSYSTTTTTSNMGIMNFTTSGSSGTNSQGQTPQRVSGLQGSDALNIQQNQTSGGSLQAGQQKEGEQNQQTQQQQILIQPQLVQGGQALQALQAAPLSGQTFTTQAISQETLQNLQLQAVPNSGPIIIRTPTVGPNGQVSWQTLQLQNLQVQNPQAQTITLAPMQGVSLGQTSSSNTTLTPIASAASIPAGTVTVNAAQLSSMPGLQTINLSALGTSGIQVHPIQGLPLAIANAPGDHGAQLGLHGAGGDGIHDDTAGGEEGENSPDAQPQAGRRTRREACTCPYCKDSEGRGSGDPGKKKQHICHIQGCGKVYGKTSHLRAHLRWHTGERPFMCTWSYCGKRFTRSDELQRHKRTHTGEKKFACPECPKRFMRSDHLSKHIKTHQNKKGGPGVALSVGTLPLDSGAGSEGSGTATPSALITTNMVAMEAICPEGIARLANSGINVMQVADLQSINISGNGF
Summary of the method: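 Measures mRNA induction of an Sp1-linked reporter in HepG2 cells 24 h post-dosing. Multiplexed reporters read by RT-PCR and capillary electrophoresis; DMSO serves as negative control and baseline.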

[7] = ATG_SREBP_CIS: Attagene CIS-FACTORIAL HepG2 Assay for human Sterol Regulatory Element Binding (SREBP) (AID 2282962); details: HepG2 Attagene cis-factorial SREBP reporter, mRNA; actives raise or lower the signal
Summary of the method: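 HepG2 cells transiently transfected with multiplexed cis-promoter reporter units sensing endogenous transcription factors; reporter mRNA measured 24 h after dosing by RT-PCR, 6-FAM labeling, HpaI digestion and capillary electrophoresis. Bidirectional fit versus DMSO.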

[8] = biological target: Signal transducer and activator of transcription 3 (Homo sapiens) (UniProt P40763); assay: ATG_STAT3_CIS: Attagene CIS-FACTORIAL HepG2 Assay for human Signal Transducer and Activator of Transcription 3 (STAT3) (AID 2282963); details: HepG2, Attagene cis-factorial STAT3 reporter transcription; actives raise or lower the signal
Sequence of Signal transducer and activator of transcription 3 (Homo sapiens) (P40763 whole entry, looked up): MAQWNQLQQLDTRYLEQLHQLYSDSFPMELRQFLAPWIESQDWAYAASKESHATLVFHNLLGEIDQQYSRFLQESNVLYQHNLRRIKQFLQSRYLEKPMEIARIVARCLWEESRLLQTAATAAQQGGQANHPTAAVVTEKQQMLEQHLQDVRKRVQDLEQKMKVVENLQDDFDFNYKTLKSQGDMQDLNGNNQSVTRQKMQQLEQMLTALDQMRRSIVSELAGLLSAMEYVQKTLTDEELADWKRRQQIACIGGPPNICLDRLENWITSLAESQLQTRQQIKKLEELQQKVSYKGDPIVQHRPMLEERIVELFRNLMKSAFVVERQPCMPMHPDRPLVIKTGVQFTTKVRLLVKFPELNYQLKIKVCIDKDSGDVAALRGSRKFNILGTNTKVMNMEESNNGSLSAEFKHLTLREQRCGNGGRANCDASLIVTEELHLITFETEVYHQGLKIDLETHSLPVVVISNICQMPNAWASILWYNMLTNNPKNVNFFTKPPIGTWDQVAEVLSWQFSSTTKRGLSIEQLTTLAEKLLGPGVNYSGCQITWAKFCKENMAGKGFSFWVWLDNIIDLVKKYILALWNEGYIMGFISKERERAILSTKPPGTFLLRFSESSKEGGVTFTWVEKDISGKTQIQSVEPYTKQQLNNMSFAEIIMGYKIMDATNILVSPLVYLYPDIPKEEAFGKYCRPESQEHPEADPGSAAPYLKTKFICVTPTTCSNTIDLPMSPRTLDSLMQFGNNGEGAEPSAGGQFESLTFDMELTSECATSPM
Summary of the method: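 After a 24 h compound incubation, total RNA from MRTU-transfected HepG2 cells was converted to cDNA and reporter sequences PCR-amplified, labelled and profiled by capillary electrophoresis. Gain and loss of signal were referenced to DMSO.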

[9] = ATG_TA_CIS: Attagene CIS-FACTORIAL HepG2 Assay for human TA Basal Promoter (AID 2282964); details: HepG2 Attagene CIS-factorial TA basal promoter reporter; actives raise or lower the signal
Summary of the method: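 Transfected HepG2, 24 h compound exposure; RNA → RT-PCR → FAM primer extension → HpaI cut → CE fluorescence. Gain/loss-of-signal fitted against DMSO negative control. Background-control readout.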

[10] = ATG_TCF_b_cat_CIS: Attagene CIS-FACTORIAL HepG2 Assay for human T-Cell-Factor with beta-catenin (TCF/b-cat) (AID 2282965); details: HepG2 TCF/beta-catenin cis-reporter transcription, actives raise or lower the signal
Summary of the method: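 Endogenous transcription factor activity is captured through cis-promoter reporter constructs transiently introduced into human HepG2 liver cells. Induced reporter mRNA is measured after 24 h and fitted bidirectionally relative to DMSO.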

[11] = ATG_TAL_CIS: Attagene CIS-FACTORIAL HepG2 Assay for human TAL Basal Promoter (AID 2282966); details: HepG2 Attagene cis-factorial TAL promoter reporter; actives raise or lower the signal;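 note: background control endpoint measuring basal TAL promoter reporter mRNA not a specific factor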
Summary of the method: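 Fluorescence of labelled reporter cDNA fragments, resolved by capillary electrophoresis, gave the readout. Human HepG2 liver cells carried transiently transfected cis-element reporter units and were treated for 24 hours; activity was fitted bidirectionally against DMSO.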

[12] = ATG_TGFb_CIS: Attagene CIS-FACTORIAL HepG2 Assay for human Transforming Growth Factor (TGF) (AID 2282967); details: HepG2 Attagene CIS TGFb reporter, mRNA transcription; actives raise or lower the signal
Summary of the method: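 Readout: fluorescently labeled reporter cDNA fragments resolved by capillary electrophoresis after RT-PCR. Transfected HepG2 cells dosed for 24 h; endogenous TF activity at TGFB1-linked cis element; gain or loss fitted relative to DMSO.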

[13] = biological target: Estrogen receptor (Homo sapiens) (UniProt P03372); assay: ATG_ERa_TRANS: Attagene TRANS-FACTORIAL HepG2 Assay for human Estrogen Receptor alpha (ERa) (AID 2282970; active = hit-call score of the fitted dose curve at least 0.9, where 1 is the maximum); details: HepG2 Attagene TRANS ERa GAL4 reporter, mRNA
Sequence of Estrogen receptor (Homo sapiens) (P03372 whole entry, looked up, the tested form may be a part): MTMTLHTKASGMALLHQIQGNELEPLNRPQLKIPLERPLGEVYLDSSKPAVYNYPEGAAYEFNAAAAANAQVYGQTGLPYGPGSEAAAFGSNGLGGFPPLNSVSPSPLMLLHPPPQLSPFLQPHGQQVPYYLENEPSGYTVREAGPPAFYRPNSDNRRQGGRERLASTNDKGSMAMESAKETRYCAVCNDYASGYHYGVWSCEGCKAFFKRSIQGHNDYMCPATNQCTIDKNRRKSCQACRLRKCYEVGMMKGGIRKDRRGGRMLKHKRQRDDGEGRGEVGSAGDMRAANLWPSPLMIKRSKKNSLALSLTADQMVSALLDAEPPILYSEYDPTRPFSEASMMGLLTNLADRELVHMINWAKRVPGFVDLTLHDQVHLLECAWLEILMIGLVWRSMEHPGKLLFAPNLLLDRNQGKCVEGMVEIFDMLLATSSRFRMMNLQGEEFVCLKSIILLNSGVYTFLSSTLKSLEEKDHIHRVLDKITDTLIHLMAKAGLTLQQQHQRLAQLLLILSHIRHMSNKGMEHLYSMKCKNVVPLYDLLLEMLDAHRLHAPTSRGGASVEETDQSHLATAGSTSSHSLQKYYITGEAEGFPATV
Summary of the method: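 Human liver HepG2, transient transfection of multiple GAL4-UAS reporter units; TRANS format (exogenous NR-Gal4 chimera). 24 h dosing. Readout: reporter mRNA, RT-PCR, 6-FAM primer extension, HpaI digest, capillary electrophoresis. Positive direction vs DMSO.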

[14] = biological target: X-box-binding protein 1 (Homo sapiens) (UniProt P17861); assay: ATG_Xbp1_CIS: Attagene CIS-FACTORIAL HepG2 Assay for human X-box Binding Protein 1 (XBP1) (AID 2282972); details: HepG2 XBP1 cis-element reporter, Attagene multiplex; actives raise or lower the signal
Sequence of X-box-binding protein 1 (Homo sapiens) (P17861 whole entry, looked up): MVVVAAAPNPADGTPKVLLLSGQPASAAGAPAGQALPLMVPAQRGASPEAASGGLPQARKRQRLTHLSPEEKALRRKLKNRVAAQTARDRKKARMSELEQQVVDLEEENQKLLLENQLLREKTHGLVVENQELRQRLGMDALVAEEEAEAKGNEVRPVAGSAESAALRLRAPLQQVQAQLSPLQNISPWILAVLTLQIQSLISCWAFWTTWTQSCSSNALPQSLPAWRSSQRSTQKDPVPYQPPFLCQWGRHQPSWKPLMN
Summary of the method: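 HepG2 cells transiently transfected with multiple cis-element reporter units report endogenous TF activity; 24 h exposure, then reporter mRNA measured by RT-PCR, 6-FAM labelling, HpaI digestion and capillary electrophoresis. Bidirectional fitting versus DMSO.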

[15] = ATG_GAL4_TRANS: Attagene TRANS-FACTORIAL HepG2 Assay for GAL4 (Internal Marker) (AID 2282976; active = hit-call score of the fitted dose curve at least 0.9, where 1 is the maximum); details: HepG2 Attagene TRANS GAL4 internal marker reporter
Summary of the method: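 First, HepG2 cells were transfected with reporter units under GAL4-UAS control. Next, they were treated with chemical for 24 h. Finally, RNA was reverse-transcribed, PCR-amplified, FAM-labelled and resolved by capillary electrophoresis, with induction scored against DMSO.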

[16] = ATG_VDRE_CIS: Attagene CIS-FACTORIAL HepG2 Assay for human Vitamin D Receptor Element (VDRE) (AID 2282968); details: HepG2 VDRE cis-reporter transcription, actives raise or lower the signal
Summary of the method: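 In transiently transfected HepG2 liver cells, gain or loss of reporter mRNA after 24 h exposure is scored relative to DMSO, using fluorescence detection by capillary electrophoresis of RT-PCR products.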

[17] = ATG_M_19_TRANS: Attagene TRANS-FACTORIAL HepG2 Assay for M19 Transcription Factor (Internal Marker) (AID 2282974; active = hit-call score of the fitted dose curve at least 0.9, where 1 is the maximum); details: HepG2 Attagene TRANS-FACTORIAL M19 internal marker reporter
Summary of the method: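 After transfection of HepG2 with GAL4-UAS-driven reporter constructs, cells are dosed for 24 h. Total RNA is reverse-transcribed, reporter sequences PCR-amplified and labelled, then HpaI-digested and sized by capillary electrophoresis.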

[18] = biological target: Nuclear receptor subfamily 1 group I member 3 (Homo sapiens) (UniProt Q14994); assay: ATG_CAR_TRANS: Attagene TRANS-FACTORIAL HepG2 Assay for human Constitutive Androstane Receptor (CAR) (AID 2282969; active = hit-call score of the fitted dose curve at least 0.9, where 1 is the maximum;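 note: activators raise reporter mRNA above DMSO so AC50 marks induction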); details: HepG2 Attagene TRANS-FACTORIAL CAR reporter
Sequence of Nuclear receptor subfamily 1 group I member 3 (Homo sapiens) (Q14994 whole entry, looked up, the tested form may be a part): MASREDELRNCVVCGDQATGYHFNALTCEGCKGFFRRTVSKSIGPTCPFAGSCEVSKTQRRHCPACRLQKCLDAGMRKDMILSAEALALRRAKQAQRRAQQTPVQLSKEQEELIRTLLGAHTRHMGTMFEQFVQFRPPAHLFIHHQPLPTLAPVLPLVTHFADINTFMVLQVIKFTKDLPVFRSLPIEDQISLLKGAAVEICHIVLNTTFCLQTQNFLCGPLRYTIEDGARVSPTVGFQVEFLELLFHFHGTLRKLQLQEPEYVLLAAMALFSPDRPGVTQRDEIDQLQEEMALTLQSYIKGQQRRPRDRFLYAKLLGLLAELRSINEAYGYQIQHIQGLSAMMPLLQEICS
Summary of the method: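 Readout is reporter mRNA induction, quantified by fluorescent primer extension and capillary electrophoresis after RT-PCR. Cells were HepG2 transiently carrying chimeric NR-Gal4 constructs with GAL4-UAS reporters, treated for 24 h; activity scored upward from DMSO.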

[19] = biological target: Steroid hormone receptor ERR1 (Homo sapiens) (UniProt P11474); assay: ATG_ERRa_TRANS: Attagene TRANS-FACTORIAL HepG2 Assay for human Estrogen-Related Receptor alpha (ERRa) (AID 2282971; active = hit-call score of the fitted dose curve at least 0.9, where 1 is the maximum); details: HepG2 Attagene TRANS reporter, ERRa transactivation
Sequence of Steroid hormone receptor ERR1 (Homo sapiens) (P11474 whole entry, looked up, the tested form may be a part): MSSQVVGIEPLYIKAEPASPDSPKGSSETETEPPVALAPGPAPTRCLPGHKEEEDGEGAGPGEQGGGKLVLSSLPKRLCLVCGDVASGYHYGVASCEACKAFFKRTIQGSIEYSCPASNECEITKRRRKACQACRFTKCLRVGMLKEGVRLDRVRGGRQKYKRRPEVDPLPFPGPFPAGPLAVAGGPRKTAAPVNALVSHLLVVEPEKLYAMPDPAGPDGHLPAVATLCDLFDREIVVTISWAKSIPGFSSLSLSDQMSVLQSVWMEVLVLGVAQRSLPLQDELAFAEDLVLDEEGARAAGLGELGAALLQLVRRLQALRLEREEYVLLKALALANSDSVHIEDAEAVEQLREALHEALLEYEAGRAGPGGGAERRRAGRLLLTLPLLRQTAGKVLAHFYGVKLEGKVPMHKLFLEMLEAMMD
Summary of the method: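 Reporter transcript induction was quantified by RT-PCR and capillary electrophoresis of FAM-labelled, HpaI-cut products after 24 h treatment of HepG2 cells carrying transiently transfected GAL4-UAS reporter units and an exogenous ERRa-Gal4 fusion; activity scored as increase over DMSO.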

[20] = biological target: Estrogen-related receptor gamma (Homo sapiens) (UniProt P62508); assay: ATG_ERRg_TRANS: Attagene TRANS-FACTORIAL HepG2 Assay for human Estrogen-Related Receptor gamma (ERRg) (AID 2282977; active = hit-call score of the fitted dose curve at least 0.9, where 1 is the maximum;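 note: hits increase reporter signal over DMSO so potencies reflect activators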); details: HepG2 Attagene TRANS reporter, ERRg transactivation
Sequence of Estrogen-related receptor gamma (Homo sapiens) (P62508 whole entry, looked up, the tested form may be a part): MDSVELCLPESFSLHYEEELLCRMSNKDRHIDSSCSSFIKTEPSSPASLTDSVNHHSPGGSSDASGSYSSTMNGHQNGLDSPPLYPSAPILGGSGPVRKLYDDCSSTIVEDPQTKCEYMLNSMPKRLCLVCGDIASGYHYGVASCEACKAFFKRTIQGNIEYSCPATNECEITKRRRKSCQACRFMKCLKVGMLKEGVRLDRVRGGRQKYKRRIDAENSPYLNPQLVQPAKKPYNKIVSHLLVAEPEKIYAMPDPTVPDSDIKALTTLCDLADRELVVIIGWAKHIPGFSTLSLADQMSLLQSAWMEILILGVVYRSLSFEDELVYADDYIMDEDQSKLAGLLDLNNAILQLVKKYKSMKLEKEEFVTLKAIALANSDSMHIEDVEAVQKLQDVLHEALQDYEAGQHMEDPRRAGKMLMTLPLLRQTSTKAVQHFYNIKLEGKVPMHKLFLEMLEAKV
Summary of the method: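 HepG2 cells transiently transfected with multiplexed GAL4-UAS reporter units and chimeric NR-Gal4 constructs were exposed to test chemicals for 24 h. Reporter mRNA was measured by RT-PCR, 6-FAM primer extension, HpaI digestion and capillary electrophoresis; gain-of-signal versus DMSO.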

Measured: AC50

O=C(O)c1cccc(Oc2ccccc2)c1
active: [3] 48.3 µM
not listed: [16] | [17] | [18] | [19] | [20]
inactive: all other assays above

C1N2CN3CN1CN(C2)C3
not listed: [13] | [18] | [19] | [20]
inactive: all other assays above

O=C(OC[C@H]1O[C@@H](OC(=O)c2cc(O)c(O)c(OC(=O)c3cc(O)c(O)c(O)c3)c2)[C@H](OC(=O)c2cc(O)c(O)c(OC(=O)c3cc(O)c(O)c(O)c3)c2)[C@@H](OC(=O)c2cc(O)c(O)c(OC(=O)c3cc(O)c(O)c(O)c3)c2)[C@@H]1OC(=O)c1cc(O)c(O)c(OC(=O)c2cc(O)c(O)c(O)c2)c1)c1cc(O)c(O)c(OC(=O)c2cc(O)c(O)c(O)c2)c1
not listed: [3] | [13] | [15] | [16] | [17] | [19] | [20]
inactive: all other assays above

CC(=O)OCCC(C)C
not listed: [13] | [16] | [17] | [18] | [20]
inactive: all other assays above

CCOC(=O)COc1ccc2c(c1)CC(NCC(O)c1cccc(Cl)c1)CC2 (configuration not stated)
active: [10] 33 µM | [13] 47.1 µM
not listed: [2] | [15] | [19]
inactive: all other assays above

CC/C(=C\C(=N/O)C(N)=O)C(C)[N+](=O)[O-] (configuration not stated)
active: [10] 100 µM
not listed: [18] | [20]
inactive: all other assays above

O=C1CCC(N2C(=O)c3ccccc3C2=O)C(=O)N1 (configuration not stated)
not listed: [4] | [13] | [16] | [17] | [18] | [19] | [20]
inactive: all other assays above
